Screens from PubChem.
MITF act: activators of MITF-driven TRPM1 promoter activity in SK-MEL-5 cells | SK-MEL-5 TRPM1-promoter luciferase, 24 h; % of positive control, neutral wells = 0 | activation, % at 12.5 µM | 300,000 compounds, 0.75% hits | AID 588334;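 active = mean activation of at least 80% with every replicate also reaching 80%; inconclusive = mean reaches 80% but some replicate falls short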;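 also: 0% = neutral control wells and 100% = parthenolide positive control wells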
SMARCA2 activ: activators of SMARCA2 function. MG213 cells, MMTV-luciferase reporter, dexamethasone, overnight. activation, % at 9.1 µM. 370,000 compounds, 1% hits; in the data active = activation above about 7.8%;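 also: 0% = vehicle wells and 100% = reference activator wells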
HSF1 inh: HSF1 inhibition; NIH3T3-HGL HSE-luciferase, MG132-induced, luminescence 8 h; stronger effect = lower value; activity change, negative = inhibition, % at 7.5 µM (by protocol); 300,000 compounds, 0.77% hits; AID 2098;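 active = more than half of replicate wells show activity change below -50%, luminescence cut by over half; inconclusive = some wells, but at most half, below -50%; inactive = no replicate well below -50%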;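 also: luciferase reports HSF-1 transcriptional activity via heat shock element; 0% = median of DMSO wells and -100% = zero luminescence signal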
esBAF inh: inhibitors of esBAF chromatin remodeling in mouse ES cells | Bmi1-luciferase knock-in reporter, 24 h; 100% = twice the neutral-well signal | reporter increase, % at 12.5 µM | 350,000 compounds, 2% hits | AID 602393; in the data active = activation above about 40%; inconclusive = no clear call, values can overlap the other calls;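 also: 0% = median of the plate's neutral control wells and 100% = double that signal; a rise in the Bmi1 reporter signal indicates esBAF inhibition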
HSF-1 act: increases HSF-1 driven luciferase reporter signal | AID 504408 | activation, % at 9 µM | 300,000 compounds, 1.7% hits | NIH3T3-HGL HSF-1 luciferase reporter, MG132, 8 h; 100% = twice DMSO control signal;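 active = mean replicate activation of at least 50% with a set share of replicates each reaching 50%; inconclusive = only one of those two conditions met; inactive = mean below 50% and too few replicates reaching it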;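 also: 0% = median of the neutral control wells and 100% = twice that signal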
Wnt bcat act: activates Wnt/beta-catenin signaling in a reporter cell assay; activator, plate reader; activation, % at 9.35 µM; 300,000 compounds, 1.2% hits; AID 743398; in the data active = activation above about 30%, passing the limit was not always enough; inconclusive = no clear call, values can overlap the other calls;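 also: 0% = neutral control wells and 100% = positive control wells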
* = called active by the depositor; ? = inconclusive; · = not tested or not shown. An excerpt weighted towards active compounds, which were near 4.3% of everything screened.

SMILES	MITF act	SMARCA2 activ	HSF1 inh	esBAF inh	HSF-1 act	Wnt bcat act
C=C(NC(=O)C(=C)NC(=O)c1csc(C2=NC3c4csc(n4)C4NC(=O)c5csc(n5)C(C(C)(O)C(C)O)NC(=O)C5CSC(=N5)/C(=C/C)NC(=O)C(C(C)O)NC(=O)c5csc(n5)C3(CC2)NC(=O)C(C)NC(=O)C(=C)NC(=O)C(=C)NC(=O)C(C(C)C)NC2C=Cc3c(C(C)O)cc(nc3C2O)C(=O)OC4C)n1)C(N)=O (stereo unspecified)	-95	8.6*	-36	·	-36	4
NC(=O)c1ccsc1NC(=O)COc1ccccc1	70	·	37	65*	69*	-3
Cc1cccc(Nc2nc(-c3ccc4c(c3)OCCO4)cs2)c1	78	5	-54*	20	-58	·
CC(C)[C@H](NC(=O)OCc1ccccc1)C(=O)OCC(=O)c1ccccc1	?	3	·	-11	·	35*
Cc1cnc(C(=O)Nc2ccc(N3CCCCC3)cc2)cn1	92*	3	27	·	24	8
CN1C[C@@H]2[C@H](c3ccccc31)[C@H](CO)N2Cc1ccccc1	·	·	·	-4	·	·
CCOc1ccc(NC(=O)c2ccccc2OCC(=O)c2ccccc2)cc1	·	5	10	44*	-13	·
COCC(=O)Nc1ccc2c(c1)C(=O)N(C)[C@@H]1CC[C@H](CC(=O)N3CCc4ccccc4C3)O[C@H]1CO2	·	·	·	-3	·	·
COc1cc2sc3cc(NCCCN4CCOCC4)ccc3c(=O)c2cc1OC	38	7	·	55*	·	14
Cc1cnc(C(=O)Nc2ccc(OC(F)(F)F)cc2)cn1	·	2	-2	44*	11	8
CC(C)NC(=O)Nc1ccc2c(c1)C(=O)N([C@H](C)CO)C[C@H](C)[C@H](CN(C)CC1CCCCC1)OCCCC[C@H](C)O2	·	·	·	4	·	·
O=C(c1ccco1)N1CCN(c2ccc([N+](=O)[O-])cc2Cl)CC1	10	4	9	·	10	2
CCN1C(=O)[C@H]2[C@@H](c3ccc(C)cc3)N3C(=O)N(c4ccc(C)cc4)C(=O)[C@@]3(CC)[C@H]2C1=O	5	4	3	47*	-11	5
CCOC(=O)C1=NN(c2ccccc2)C2(S1)SC(C(C)=O)=C(C)N2c1ccccc1 (stereo unspecified)	-10	-1	-3	2	18	·
C[C@@H]1CN([C@H](C)CO)C(=O)c2cccc(NS(=O)(=O)c3ccc(F)cc3)c2O[C@H]1CN(C)S(=O)(=O)c1ccc(Cl)cc1	·	·	·	-1	·	·
COc1ccc(N(CC(=O)Nc2cccc(C)c2)S(=O)(=O)c2c(C)noc2C)cc1	5	-2	-69*	4	-74	-1
COc1cccc(C(=O)OCC(=O)c2c[nH]c3ccccc23)c1OC	53	6	·	44*	·	5
COc1ccc(NC(=O)N(C)C[C@@H]2Oc3ccc(NC(=O)CCC(F)(F)F)cc3CC(=O)N([C@H](C)CO)C[C@H]2C)cc1	·	·	·	0	·	·
NNc1nc2c(-c3ccc(F)cc3)nnn2c2ccccc12	43	7	43	33	34	39*
Cc1ccc(-n2c(C)nc3oc4ccccc4c(=O)c3c2=O)cc1	12	3	18	56*	24	?
CCOc1ccccc1/C=C/c1onc(C)c1S(=O)(=O)N1CCC(C(=O)NC)CC1	17	-4	7	4	6	0
CS(=O)(=O)Nc1ccc(-c2cn3cccnc3n2)cc1	7	0	10	4	15	0
Cc1cccc(CC(C)NC(=O)c2cc(COc3ccc(C)c(C)c3)on2)n1 (stereo unspecified)	13	0	23	·	35	15
C[C@@H]1CN([C@H](C)CO)C(=O)Cc2cc(NS(=O)(=O)c3cn(C)cn3)ccc2O[C@@H]1CN(C)S(C)(=O)=O	·	·	·	1	·	·
CCN(CC)c1ccc(/C=C2/SC(=O)N(C(C)C)C2=O)o1	-8	7	142	·	209*	-24
SMILES	MITF act	SMARCA2 activ	HSF1 inh	esBAF inh	HSF-1 act	Wnt bcat act
C[C@@H]1CN([C@@H](C)CO)C(=O)c2cccc(NC(=O)C3CCCCC3)c2O[C@H]1CN(C)Cc1ccccc1	·	·	·	-2	·	·
C[C@@H]1CN([C@@H](C)CO)C(=O)c2cc(-c3cccc(F)c3)cnc2O[C@H]1CN(C)C(=O)C1CCCCC1	·	·	·	4	·	·
CNC(=O)Nc1ccccc1F	-6	1	-7	-7	24	0
CCCNC(=O)C[C@H]1C[C@@H]2c3cc(NC(=O)c4cccnc4)ccc3O[C@@H]2[C@@H](CO)O1	·	·	·	-1	·	·
CCOC(=O)CN1CC23C=CC(O2)C(C(=O)NC2CCCCC2)C3C1=O (stereo unspecified)	5	2	-89*	0	-92	-3
CC(=O)/C(=N\Nc1ccccc1)Sc1cccc2cccnc12	-4	-1	167	·	187*	·
COc1ccc(OC)c(-c2cc(C(=O)N/N=C/c3cc(OC)c(OC)cc3OC)c3ccccc3n2)c1	0	-2	-69*	·	-72	-3
COc1cc(C(=O)Nc2ccc3c(c2)Cc2ccccc2-3)cc(OC)c1OC	30	-2	-5	·	12	-16
C[C@@H]1CCCCO[C@H](CN(C)CC2CC2)[C@H](C)CN([C@@H](C)CO)C(=O)c2cc(NS(=O)(=O)c3ccccc3)ccc2O1	·	·	·	-6	·	·
Cc1ccc(NC(=O)Nc2ccc3c(c2)nc(C)n3C)cc1	9	7	0	·	15	·
COC(=O)C(=Cc1ccc(-c2ccsc2C(=O)OC)o1)C(=O)OC	55	7.9*	31	·	43	0
CCCCOC(=O)c1ccc(NC(C)=O)cc1	·	3	1	20	-16	-1
Cc1ccc(C(=O)Nc2nnc(C3CCCCC3)s2)o1	56	5	37	11	68*	-4
O=C(CSc1nnc(-c2ccccc2)o1)Nc1ccccc1F	·	1	4	-66	17	-5
CCCCCOC(=O)c1[nH]c2c(c1C)C(=O)C(C(=O)OC)C(C)C2 (stereo unspecified)	68	2	57	?	76*	·
Cc1ccc(/C(N)=N/OC(=O)Cc2cccs2)cc1	111*	5	13	55*	26	·
COc1cccc(COC(=O)Nc2ccccc2F)c1	53	6	45	39	74*	25
COCCN(Cc1ccccc1)C(=S)Nc1ccc(Cl)cc1	11	-1	-54*	·	-63	1
Cc1csc(NC(=O)c2cccc(C)c2C)n1	73	6	8	·	13	·
CCNC(=O)C[C@H]1CC[C@H]2[C@@H](COC[C@H](O)CN2C(=O)c2cc(Cl)cc(Cl)c2)O1	·	·	·	-1	·	·
COCC(=O)Nc1ccc2c(c1)C(=O)N(C)[C@@H]1CC[C@H](CC(=O)Nc3ccccc3)O[C@H]1CO2	·	·	·	-1	·	·
Cc1ccc(OCCCn2c(=O)sc3ccccc32)cc1	31	0	18	15	39	·
C[C@@H]1CN([C@H](C)CO)S(=O)(=O)c2ccc(C#Cc3ccccn3)cc2O[C@H]1CN(C)C(=O)C1CC1	·	·	·	-9	·	·
CC(=O)N(/N=C1/C(=O)Nc2ccccc21)c1ccccc1	33	1	19	45*	32	15
O=[N+]([O-])c1ccc(C2CN=C(Nc3ccccc3)S2)cc1 (stereo unspecified)	26	3	44	23	65*	2
NCCCCCc1nnc(SC/C=C/c2ccccc2)o1	·	-4	57	-8	97*	·
